Source: paper PMC5540273 (PLoS ONE, 2017)

How the values were obtained:
Conditions in all cases: concentration: 1 μM, replicates: in singlicate; n = 1
WNK4 = test system: WNK4
YANK1 = test system: T1, YANK1
T1 construct: gene STK32A

YANK2 = test system: T2, YANK2
T2 construct: gene STK32B

YANK3 = test system: T3, YANK3
T3 construct: gene STK32C

YES = test system: T4, YES
T4 construct: gene YES1

YSK1 = test system: T5, YSK1
T5 construct: gene STK25

YSK4 = test system: T6, YSK4
T6 construct: gene MAP3K19

ZAK = test system: ZAK
ZAP70 = test system: ZAP70
p38-alpha = test system: T7, p38-alpha
T7 construct: gene MAPK14
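Note: KINOMEscan kinase panel screen.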

| SMILES | %Inh (WNK4) | %Inh (YANK1) | %Inh (YANK2) | %Inh (YANK3) | %Inh (YES) | %Inh (YSK1) | %Inh (YSK4) | %Inh (ZAK) | %Inh (ZAP70) | %Inh (p38-alpha) |
| --- | --- | --- | --- | --- | --- | --- | --- | --- | --- | --- |
| Nc1nc(-c2ccc3c(N)n[nH]c3c2)cc(N2CCC[C@@H](C(=O)Nc3ccccc3)C2)n1.O=C(O)C(F)(F)F.O=C(O)C(F)(F)F [GSK2288359] | 0% | 4% | 0% | 0% | 0% | 5% | 9% | 3% | 0% | 0% |
| CCc1nc(-c2cccc(N(C)S(=O)(=O)c3ccccc3)c2)c(-c2ccnc(Nc3ccc(N4CCN(C(C)=O)CC4)nc3)n2)s1 [GSK1645895] | 0% | 5% | 18% | 11% | 33% | 26% | 29% | 83% | 0% | 60% |
| Cn1ccc2ncnc(Oc3ccc(NC(=O)Nc4cccnc4)c(Cl)c3)c21 | 0% | 0% | 13% | 7% | 0% | 0% | 0% | 3% | 0% | 14% |
| COc1cc2ncnc(Nc3ccc(OCc4ccccc4Br)c(Cl)c3)c2cc1OC.Cl [GI261590] | 52% | 0% | 0% | 21% | 31% | 0% | 33% | 33% | 19% | 63% |
| Fc1cccc(COc2ccc(Nc3ncnc4nn5ccccc5c34)cc2Cl)c1 [GW689066] | 23% | 0% | 0% | 6% | 13% | 1% | 3% | 4% | 0% | 11% |
| Nc1n[nH]c2nnc(-c3ccccc3)cc12 [SB-517389] | 0% | 13% | 0% | 21% | 16% | 0% | 75% | 24% | 0% | 0% |
| O=C(CCO)NCCn1ccc2ncnc(Nc3ccc(Oc4cccc(C(F)(F)F)c4)c(Cl)c3)c21 | 0% | 0% | 0% | 0% | 0% | 0% | 0% | 0% | 0% | 0% |
| CCCc1ccc(S(=O)(=O)NC2CCN(c3ccnc(Nc4ccc(OC)cc4)n3)C2)cc1 (stereo not drawn) [GSK1379737] | 45% | 0% | 0% | 16% | 5% | 0% | 30% | 8% | 0% | 10% |
| COc1ccc(Nc2nccc(N3CCC(NC(=O)Nc4ccc5c(c4)OCO5)C3)n2)cc1 (stereo not drawn) [GSK1379745] | 24% | 3% | 15% | 16% | 0% | 0% | 7% | 0% | 0% | 12% |
